According to PubChem BioAssay (Tox21):
Where “and” joins values, the source holds several entries; their conditions need not be identical. Equal values may be shown once. Records with an inconclusive call do not appear. Calls of active or inactive are those of the source. Unless noted, calls follow the shape of the dose curve; as a rule, active = well fitted curve in the direction sought with a large enough effect in the repeat runs; inconclusive = weak or mixed curves; inactive = no such curve, though single readings can be large; an effect the other way counts as inactive or inconclusive.

Assays:
[1] = target: Estrogen receptor beta (Homo sapiens) (UniProt Q92731); assay: qHTS assay to identify small molecule agonists of the estrogen receptor beta (ER-beta) signaling pathway (AID 1259377; active = well fitted activation curve with a large enough effect in the signal ratio in the repeat runs, not every such curve was filed as active; the % refers to the signal ratio)
Outline: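 Read-out: beta-lactamase FRET fluorescence. Cell line: ER-beta-UAS-bla HEK293T in 2% charcoal-stripped FBS. Exposure: 16 hr at 37C. Substrate step: 2 h at room temperature.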

[2] = target: Estrogen receptor beta (Homo sapiens) (UniProt Q92731); assay: qHTS assay to identify small molecule antagonists of the estrogen receptor beta (ER-beta) signaling pathway (AID 1259378; active = well fitted inhibition curve with a large enough effect in the signal ratio in the repeat runs, not every such curve was filed as active; the % refers to the signal ratio; also: potency is read from the fitted curve at half-maximal effect)
Outline: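 ER-beta-UAS-bla HEK293T cells in 2% charcoal-stripped FBS medium treated with compound plus 1nM final 17-beta-estradiol for 16 hr at 37C. Beta-lactamase reporter read by FRET substrate fluorescence after 2 hours at room temperature.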

[3] = qHTS assay to identify small molecule agonists of the androgen receptor (AR) signaling pathway in the presence of an antagonist - cell viability counter screen (AID 1259379); also: nearly all actives have a fitted effect of over 25% in size; also: potency is read from the fitted curve at half-maximal effect;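 as to activity change, negative = cytotoxicity: MDA-kb2 human breast cancer cells carrying an MMTV luciferase reporter; series mostly up to about 92 µM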
Outline: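 Seed MDA-kb2 at 3,000 cells/well; incubate 5 hr, 37C, 0% CO2. Add nilutamide to 3.0uM final, then pin compounds at 15 concentrations. Incubate 16 hr. Add CellTiter-Fluor at 15 hr, read fluorescence after 1 hr.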

[4] = qHTS assay to identify small molecule agonists of the estrogen receptor beta (ER-beta) signaling pathway - cell viability counter screen (AID 1259380); also: nearly all actives have a fitted effect of over 30% in size; also: potency is read from the fitted curve at half-maximal effect
Outline: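 CellTiter-Glo read, 30 min RT, same wells as bla assay; cells ER-beta-UAS-bla HEK293T; 16 hr compound, 37C; medium 2% charcoal-stripped FBS.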

[5] = target: Androgen receptor (Homo sapiens) (UniProt P10275); assay: qHTS assay to identify small molecule agonists of the androgen receptor (AR) signaling pathway in the presence of an antagonist (AID 1259381; calls by dose curve; also: nearly all actives have a fitted effect of over 15% in size)
Outline: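 Test compounds at 15 concentrations were incubated for 16hr with MDA-kb2 reporter cells in presence of 3.0uM nilutamide (final). Signal: ONE-Glo luciferase luminescence.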

[6] = qHTS assay to identify small molecule antagonists of the estrogen receptor beta (ER-beta) signaling pathway - cell viability counter screen (AID 1259382); also: nearly all actives have a fitted effect of over 55% in size; also: potency is read from the fitted curve at half-maximal effect; as to activity change, negative = cytotoxicity: series mostly up to about 92 µM
Outline: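 In this multiplexed counter screen, cells were seeded at 2,000 per well in medium with 2% charcoal-stripped FBS and incubated 6 hr before compound and 1nM final E2 were added. Sixteen hours later, ATP-based luminescence reported viability.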

[7] = target: Estrogen receptor (Homo sapiens) (UniProt P03372); assay: qHTS assay to identify small molecule agonists of the estrogen receptor alpha (ER-alpha) signaling pathway in the presence of an antagonist (AID 1259383; calls by dose curve; also: top concentration of the series differs between compounds; nearly all actives have a fitted effect of over 15% in size)
Outline: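 Stably transfected VM7Luc4E2 reporter cells, kept 5 days in charcoal-stripped serum, received ICI-182,780 at 10.0nM final before compound addition. Following 22hr incubation at 37C and 5% CO2, luciferase signal was read by luminescence.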

[8] = qHTS assay to identify small molecule agonists of the estrogen receptor alpha (ER-alpha) signaling pathway in the presence of an antagonist - cell viability counter screen (AID 1259386);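 also: cells exposed to compounds for 22 h at 37 °C before the viability read; nearly all actives have a fitted effect of over 30% in size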; also: potency is read from the fitted curve at half-maximal effect; as to activity change, negative = cytotoxicity: series mostly up to about 92 µM
Outline: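 Viability counter screen using VM7Luc4E2 (full-length ER-alpha, four ERE-luciferase). The cells were treated with compounds alongside ICI-182,780 10.0nM for 22hr, and live-cell protease fluorescence was quantified with CellTiter-Fluor.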

[9] = target: Progesterone receptor (Homo sapiens) (UniProt P06401); assay: qHTS assay to identify small molecule agonists of the progesterone receptor (PR) signaling pathway (AID 1346784; calls by dose curve; also: nearly all actives have a fitted effect of over 30% in size)
Outline: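 Compounds were tested for PR agonism in HEK 293T cells bearing a beta-lactamase gene under UAS control. Treatment lasted 16 hr at 37C; signal came from fluorescence of a FRET substrate.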

[10] = target: Progesterone receptor (Homo sapiens) (UniProt P06401); assay: qHTS assay to identify small molecule antagonists of the progesterone receptor (PR) signaling pathway (AID 1346795; active = well fitted inhibition curve with a large enough effect in the signal ratio in the repeat runs, not every such curve was filed as active; the % refers to the signal ratio; also: potency is read from the fitted curve at half-maximal effect)
Outline: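 In HEK293T cells bearing the PR-UAS-bla reporter, compound effects on promegestone-driven (1 nM) beta-lactamase expression are assessed after 16 hr using a fluorescent FRET substrate incubated 2 hr at room temperature.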

[11] = qHTS assay to identify small molecule antagonists of the progesterone receptor (PR) signaling pathway - cell viability counter screen (AID 1346798); also: nearly all actives have a fitted effect of over 50% in size; also: potency is read from the fitted curve at half-maximal effect; as to activity change, negative = cytotoxicity: series mostly up to about 92 µM
Outline: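 Following a 4 hr attachment, PR-UAS-bla HEK293T cells in charcoal-stripped FBS medium were exposed to compounds with R5020 for 16 hr; CellTiter-Glo was added and luminescence read after 30 min at room temperature.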

[12] = qHTS assay to identify small molecule agonists of the progesterone receptor (PR) signaling pathway - cell viability counter screen (AID 1346799; calls by dose curve; also: nearly all actives have a fitted effect of over 45% in size; also: potency is read from the fitted curve at half-maximal effect)
Outline: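 Here, 3,000 PR-UAS-bla HEK293T cells per well were treated with compounds for 16 hr after a 6 hr preincubation at 37C and 5% CO2; cell viability is the CellTiter-Glo luminescence signal.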

[13] = qHTS assay to identify small molecule antagonists of the TGF-beta/Smad signaling pathway - cell viability counter screen (AID 1346824); also: nearly all actives have a fitted effect of over 50% in size; also: potency is read from the fitted curve at half-maximal effect
Outline: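 SBE-bla HEK 293T cells, incubated overnight, then compound plus 0.25 ng/mL TGF-beta1 (stock added) for 5 hr at 37 C. Viability was read in the same wells by CellTiter-Glo luminescence after 30 min at room temperature.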

[14] = qHTS assay to identify small molecule agonists of the TGF-beta/Smad signaling pathway - cell viability counter screen (AID 1346829); also: nearly all actives have a fitted effect of over 45% in size; also: potency is read from the fitted curve at half-maximal effect; as to activity change, negative = cytotoxicity: top concentration of the series differs between compounds
Outline: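 Luminescence from CellTiter-Glo, read after a 30 min room-temperature incubation, gives cell viability of SBE-bla HEK 293T cells treated 5 hr with compounds at 37 C.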

[15] = target: Thyrotropin-releasing hormone receptor (Homo sapiens) (UniProt P34981); assay: qHTS assay to identify small molecule antagonists of the thyrotropin-releasing hormone receptor (TRHR) signaling pathway (AID 1346877; active = well fitted inhibition curve with a large enough effect in the repeat runs, not every such curve was filed as active; also: potency is read from the fitted curve at half-maximal effect; as to activity, negative = inhibition: series mostly up to about 51 µM)
Outline: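 Following an 18 h incubation at 37 °C and a 2 h calcium dye load, TRHR-HEK293 cells were exposed to compound (5 min, room temperature) and challenged with TRH, 1 nM final.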

[16] = target: Thyrotropin-releasing hormone receptor (Homo sapiens) (UniProt P34981); assay: qHTS assay to identify small molecule agonists of the thyrotropin-releasing hormone receptor (TRHR) signaling pathway (AID 1346891; calls by dose curve; also: potency is read from the fitted curve at half-maximal effect; as to activation: series mostly up to about 58 µM)
Outline: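 Screening of agonists relied on calcium signalling in HEK293 cells expressing human TRHR: dye loading 2 h at 37 °C preceded compound addition and a 3-min fluorescence time course.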

[17] = Human pregnane X receptor (PXR) small molecule agonists, qHTS cell viability counter screen (AID 1346977); also: nearly all actives have a fitted effect of over 50% in size; also: potency is read from the fitted curve at half-maximal effect
Outline: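 Tox21 qHTS format; PXR-Luc HepG2, 2,000/well, charcoal-stripped FBS 5%. Cpd exposure 24hr. Read: CellTiter-Fluor fluorescence, multiplexed with luciferase.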

[18] = qHTS assay to identify small molecule agonists or antagonists of the thyroid stimulating hormone receptor (TSHR) signaling pathway - wild type cell line counter screen (AID 1259384; calls by dose curve)
Outline: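 Wild-type Hek293 cells, 800/well, 18 h at 37C, then compound with Ro20-1724 for 30 min RT. cAMP by HTRF (cAMP-d2/anti-cAMP cryptate), 1 h RT, fluorescence read. 15 concentrations, triplicates.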

[19] = target: Thyrotropin receptor (Homo sapiens) (UniProt P16473); assay: qHTS assay to identify small molecule antagonists of the thyroid stimulating hormone receptor (TSHR) signaling pathway (AID 1259385; calls by dose curve; also: nearly all actives have a fitted effect of over 20% in size)
Outline: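 TSHR-HEK293 cells (800/well) plated 18 h, then compounds with Ro20-1724 and TSH at 1.5 ng/mL final, 30 min at room temperature. cAMP quantified by HTRF (cAMP-d2/anti-cAMP-cryptate, 1 h); 15 concentrations in triplicate.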

[20] = qHTS assay to identify small molecule agonists of the TGF-beta/Smad signaling pathway (AID 1346859; active = well fitted activation curve with a large enough effect in the signal ratio in the repeat runs, not every such curve was filed as active; the % refers to the signal ratio; also: series mostly up to about 77 µM)
Outline: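 Each well held 4,000 SBE-bla HEK 293T cells incubated overnight before compound addition; 5 hr later the cleavable FRET substrate went on for 2 hr at room temperature, and fluorescence was read at two emissions.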
% is scaled to controls: 0 for no effect and ±100 for the full control effect.

Thyrotropin-releasing hormone receptor (Homo sapiens), sequence (P34981 whole entry, looked up): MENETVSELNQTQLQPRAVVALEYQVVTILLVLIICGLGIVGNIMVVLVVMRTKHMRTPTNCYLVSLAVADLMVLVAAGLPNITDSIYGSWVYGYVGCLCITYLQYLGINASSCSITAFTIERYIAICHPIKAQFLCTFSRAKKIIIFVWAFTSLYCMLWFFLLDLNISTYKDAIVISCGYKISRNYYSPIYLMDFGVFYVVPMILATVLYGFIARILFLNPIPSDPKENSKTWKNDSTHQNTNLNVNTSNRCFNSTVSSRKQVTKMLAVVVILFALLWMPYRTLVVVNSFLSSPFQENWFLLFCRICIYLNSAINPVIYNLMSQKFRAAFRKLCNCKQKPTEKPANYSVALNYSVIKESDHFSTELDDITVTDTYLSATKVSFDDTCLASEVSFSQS
Estrogen receptor beta (Homo sapiens), sequence (Q92731 whole entry, looked up): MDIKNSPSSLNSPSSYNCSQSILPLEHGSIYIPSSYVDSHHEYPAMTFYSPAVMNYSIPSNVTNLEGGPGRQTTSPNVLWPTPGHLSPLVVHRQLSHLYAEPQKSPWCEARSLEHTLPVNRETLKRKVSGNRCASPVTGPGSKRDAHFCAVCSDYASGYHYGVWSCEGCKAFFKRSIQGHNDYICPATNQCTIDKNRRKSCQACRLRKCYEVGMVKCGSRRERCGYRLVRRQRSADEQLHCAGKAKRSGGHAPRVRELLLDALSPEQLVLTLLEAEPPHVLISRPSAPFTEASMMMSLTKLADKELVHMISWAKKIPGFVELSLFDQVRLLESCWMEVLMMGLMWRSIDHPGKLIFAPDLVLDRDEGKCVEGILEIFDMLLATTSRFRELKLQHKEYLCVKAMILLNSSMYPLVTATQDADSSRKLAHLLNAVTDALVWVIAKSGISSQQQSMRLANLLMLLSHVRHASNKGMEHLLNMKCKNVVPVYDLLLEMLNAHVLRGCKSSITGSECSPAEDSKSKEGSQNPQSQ
Androgen receptor (Homo sapiens), sequence (P10275 whole entry, looked up): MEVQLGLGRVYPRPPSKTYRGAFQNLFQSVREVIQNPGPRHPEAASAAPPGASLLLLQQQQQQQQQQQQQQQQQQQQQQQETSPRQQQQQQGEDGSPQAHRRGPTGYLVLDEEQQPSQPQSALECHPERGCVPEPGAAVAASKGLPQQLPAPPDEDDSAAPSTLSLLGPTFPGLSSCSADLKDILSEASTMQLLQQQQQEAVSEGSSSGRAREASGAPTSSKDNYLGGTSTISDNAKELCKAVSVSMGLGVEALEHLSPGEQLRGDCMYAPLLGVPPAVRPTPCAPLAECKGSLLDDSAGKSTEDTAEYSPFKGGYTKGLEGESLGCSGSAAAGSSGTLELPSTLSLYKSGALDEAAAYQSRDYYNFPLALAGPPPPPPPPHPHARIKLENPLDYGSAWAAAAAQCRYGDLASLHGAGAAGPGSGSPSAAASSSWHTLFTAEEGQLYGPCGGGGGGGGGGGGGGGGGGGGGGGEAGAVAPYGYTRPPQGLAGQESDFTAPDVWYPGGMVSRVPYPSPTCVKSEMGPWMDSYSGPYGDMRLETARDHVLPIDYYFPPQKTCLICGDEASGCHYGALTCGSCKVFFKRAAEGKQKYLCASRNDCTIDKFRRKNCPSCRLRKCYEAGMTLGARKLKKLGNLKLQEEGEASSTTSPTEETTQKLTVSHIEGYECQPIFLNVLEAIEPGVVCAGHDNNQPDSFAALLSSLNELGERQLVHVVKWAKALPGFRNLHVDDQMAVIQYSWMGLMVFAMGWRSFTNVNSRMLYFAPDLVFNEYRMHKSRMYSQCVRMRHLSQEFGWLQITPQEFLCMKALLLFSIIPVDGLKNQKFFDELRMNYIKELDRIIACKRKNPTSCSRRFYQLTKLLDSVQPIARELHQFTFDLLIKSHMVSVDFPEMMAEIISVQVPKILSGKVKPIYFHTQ
Estrogen receptor (Homo sapiens), sequence (P03372 whole entry, looked up): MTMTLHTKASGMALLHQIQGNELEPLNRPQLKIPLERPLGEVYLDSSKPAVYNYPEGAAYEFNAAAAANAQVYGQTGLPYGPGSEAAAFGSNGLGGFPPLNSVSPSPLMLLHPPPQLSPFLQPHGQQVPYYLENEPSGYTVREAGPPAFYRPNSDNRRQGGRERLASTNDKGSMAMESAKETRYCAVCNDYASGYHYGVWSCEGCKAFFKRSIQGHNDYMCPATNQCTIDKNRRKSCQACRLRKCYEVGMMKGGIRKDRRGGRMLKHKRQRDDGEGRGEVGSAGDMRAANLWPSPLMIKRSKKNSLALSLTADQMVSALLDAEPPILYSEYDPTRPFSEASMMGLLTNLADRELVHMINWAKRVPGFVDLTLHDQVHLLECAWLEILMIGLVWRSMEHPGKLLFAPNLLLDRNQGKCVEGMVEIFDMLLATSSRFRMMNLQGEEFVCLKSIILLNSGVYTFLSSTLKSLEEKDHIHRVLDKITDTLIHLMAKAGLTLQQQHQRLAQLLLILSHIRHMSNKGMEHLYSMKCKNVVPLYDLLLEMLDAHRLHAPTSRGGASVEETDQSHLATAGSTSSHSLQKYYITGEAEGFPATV
Progesterone receptor (Homo sapiens), sequence (P06401 whole entry, looked up): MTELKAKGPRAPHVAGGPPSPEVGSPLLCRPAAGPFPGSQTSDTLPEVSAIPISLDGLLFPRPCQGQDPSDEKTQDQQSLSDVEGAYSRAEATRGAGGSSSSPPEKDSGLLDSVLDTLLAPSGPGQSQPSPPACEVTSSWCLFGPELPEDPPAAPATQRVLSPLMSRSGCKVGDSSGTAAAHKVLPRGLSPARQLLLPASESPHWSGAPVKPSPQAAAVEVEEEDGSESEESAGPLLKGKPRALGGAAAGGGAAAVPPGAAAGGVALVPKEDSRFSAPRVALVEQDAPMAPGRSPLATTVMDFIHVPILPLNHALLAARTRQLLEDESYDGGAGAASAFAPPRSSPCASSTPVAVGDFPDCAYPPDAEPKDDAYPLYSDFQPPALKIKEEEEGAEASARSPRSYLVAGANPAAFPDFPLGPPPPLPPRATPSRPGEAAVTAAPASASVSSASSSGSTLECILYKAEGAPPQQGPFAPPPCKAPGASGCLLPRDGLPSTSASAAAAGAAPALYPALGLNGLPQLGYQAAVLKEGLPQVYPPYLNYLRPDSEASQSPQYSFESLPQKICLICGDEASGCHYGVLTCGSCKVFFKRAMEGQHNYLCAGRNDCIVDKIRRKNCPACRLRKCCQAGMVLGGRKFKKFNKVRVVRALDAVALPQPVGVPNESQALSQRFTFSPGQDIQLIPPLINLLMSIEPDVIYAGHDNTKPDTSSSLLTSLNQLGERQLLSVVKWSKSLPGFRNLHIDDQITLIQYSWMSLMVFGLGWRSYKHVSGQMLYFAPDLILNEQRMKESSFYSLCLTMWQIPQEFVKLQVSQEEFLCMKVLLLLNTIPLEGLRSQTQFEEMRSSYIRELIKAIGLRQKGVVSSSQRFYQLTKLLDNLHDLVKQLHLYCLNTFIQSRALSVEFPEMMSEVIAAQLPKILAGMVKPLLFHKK
Thyrotropin receptor (Homo sapiens), sequence (P16473 whole entry, looked up): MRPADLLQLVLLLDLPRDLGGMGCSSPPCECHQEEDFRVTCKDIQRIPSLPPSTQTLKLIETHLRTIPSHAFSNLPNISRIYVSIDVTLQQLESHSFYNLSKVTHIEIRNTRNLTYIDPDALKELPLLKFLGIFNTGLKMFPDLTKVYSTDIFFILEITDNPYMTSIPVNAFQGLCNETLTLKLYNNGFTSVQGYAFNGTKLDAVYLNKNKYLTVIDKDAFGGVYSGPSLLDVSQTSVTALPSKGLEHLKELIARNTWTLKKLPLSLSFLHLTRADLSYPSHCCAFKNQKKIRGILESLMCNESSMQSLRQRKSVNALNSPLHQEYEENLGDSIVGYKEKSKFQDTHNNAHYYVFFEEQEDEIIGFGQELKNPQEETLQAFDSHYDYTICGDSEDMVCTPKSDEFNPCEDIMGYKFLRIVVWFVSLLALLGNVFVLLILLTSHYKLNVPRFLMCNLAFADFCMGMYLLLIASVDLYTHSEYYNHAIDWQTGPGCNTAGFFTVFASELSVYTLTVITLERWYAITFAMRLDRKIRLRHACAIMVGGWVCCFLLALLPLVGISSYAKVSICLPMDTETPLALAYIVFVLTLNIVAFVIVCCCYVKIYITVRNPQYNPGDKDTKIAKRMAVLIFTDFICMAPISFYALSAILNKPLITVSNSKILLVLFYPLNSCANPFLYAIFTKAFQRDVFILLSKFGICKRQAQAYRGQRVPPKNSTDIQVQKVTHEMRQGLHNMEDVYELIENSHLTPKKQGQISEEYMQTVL

CCN=c1cc2oc3cc(NCC)c(C)cc3c(-c3ccccc3C(=O)OCC)c-2cc1C
inactive: Potency [1] | Potency [5] | Potency [7] | outcome [9]
active: Potency [2] 0.272 µM | Potency [3] 272 nM and 306 nM | Potency [4] 54.3 µM and 24.3 µM | Potency [6] 54.3 µM and 34.4 µM | Potency [8] 9.65 µM and 9.69 µM | Potency [10] 48.4 µM and 54.5 µM | Potency [11] 61.1 µM | Potency [12] 48.4 µM | Potency [13] 48.8 µM and 49 µM | Potency [14] 48.8 µM and 49 µM | Potency [15] 8.47 µM and 10.7 µM | Potency [16] 6.89 µM and 5.49 µM | Potency [17] 2.51 µM and 1.54 µM

CC(C)(C)c1cc(CCC(=O)NCCCCCCNC(=O)CCc2cc(C(C)(C)C)c(O)c(C(C)(C)C)c2)cc(C(C)(C)C)c1O
inactive: Potency [1] | Potency [2] | Potency [3] | Potency [4] | Potency [5] | Potency [6] | Potency [7] | outcome [18] | Potency [19] | Potency [8] | outcome [9] | Potency [10] | Potency [12] | Potency [13] | Potency [14] | Potency [20] | Potency [15] | Potency [16] | Potency [17]

Cc1cnccn1
inactive: Potency [1] | Potency [2] | Potency [3] | Potency [4] | Potency [5] | Potency [6] | Potency [7] | Potency [8] | outcome [9] | Potency [10] | Potency [11] | Potency [13] | Potency [14] | Potency [20] | Potency [15] | Potency [16] | Potency [17]

CCc1c(Br)c(Br)c(Br)c(Br)c1Br
inactive: Potency [1] | Potency [2] | Potency [3] | Potency [4] | Potency [5] | Potency [6] | Potency [7] | Potency [8] | Potency [10] | Potency [12] | Potency [13] | Potency [14] | Potency [20] | Potency [15] | Potency [16] | Potency [17]

CC(C)=CCCC(C)O (stereo unspecified)
inactive: Potency [1] | Potency [2] | Potency [3] | Potency [4] | Potency [5] | Potency [6] | Potency [7] | outcome [18] | Potency [19] | outcome [9] | Potency [10] | Potency [11] | Potency [13] | Potency [14] | Potency [20] | Potency [17]

CC(=O)O[C@@H]1C[C@@H]2CC[C@@]1(C)C2(C)C
inactive: Potency [1] | Potency [2] | Potency [3] | Potency [4] | Potency [5] | Potency [6] | outcome [18] | Potency [19] | Potency [8] | outcome [9] | Potency [10] | Potency [11] | Potency [12] | Potency [13] | Potency [14] | Potency [20] | Potency [15] | Potency [16] | Potency [17]

c1ccc2c(c1)CCC2
inactive: Potency [1] | Potency [2] | Potency [3] | Potency [4] | Potency [5] | Potency [6] | Potency [7] | outcome [18] | Potency [19] | Potency [8] | outcome [9] | Potency [10] | Potency [11] | Potency [13] | Potency [14] | Potency [20] | Potency [15] | Potency [16] | Potency [17]

COc1nccnc1CC(C)C
inactive: Potency [1] | Potency [2] | Potency [3] | Potency [4] | Potency [5] | Potency [6] | Potency [7] | outcome [18] | Potency [19] | Potency [8] | Potency [11] | Potency [13] | Potency [14] | Potency [20] | Potency [15] | Potency [16] | Potency [17]

Cc1cccc(C)n1
inactive: Potency [1] | Potency [2] | Potency [3] | Potency [4] | Potency [5] | Potency [6] | Potency [7] | outcome [18] | Potency [8] | outcome [9] | Potency [10] | Potency [11] | Potency [12] | Potency [13] | Potency [14] | Potency [20]

O=c1cccc[nH]1
inactive: Potency [1] | Potency [2] | Potency [3] | Potency [4] | Potency [5] | Potency [6] | Potency [7] | outcome [18] | Potency [19] | Potency [8] | outcome [9] | Potency [10] | Potency [12] | Potency [13] | Potency [14] | Potency [20] | Potency [15] | Potency [16] | Potency [17]

C[Si](C)(C)Cl
inactive: Potency [1] | Potency [2] | Potency [3] | Potency [4] | Potency [5] | Potency [6] | Potency [7] | outcome [18] | Potency [19] | Potency [8] | outcome [9] | Potency [11] | Potency [13] | Potency [20]

N[C@@H](CSSC[C@H](N)C(=O)O)C(=O)O
inactive: activation [1] 5.41% [at 0.348 µM] | activity, negative = inhibition [2] 28.3% [at 0.349 µM] | activity change, negative = cytotoxicity [3] 0.823% [at 0.35 µM] | activity change, negative = cytotoxicity [4] 3.32% [at 0.349 µM] | activation [5] -0.591% [at 0.349 µM] | activity change, negative = cytotoxicity [6] -5.72% [at 0.349 µM] | cAMP activity change [18] -6.57% [at 0.349 µM] | activity change, negative = inhibition [19] 0.59% [at 0.349 µM] | activity change, negative = cytotoxicity [8] 7.62% [at 0.349 µM] | activation [9] -4.21% [at 0.349 µM] | viability change, negative = cytotoxic [13] -1.61% [at 0.29 µM] | activity change, negative = cytotoxicity [14] 1.93% [at 0.29 µM] | activation [20] 1.61% [at 0.29 µM]

CC1=CP(=O)(c2ccccc2)CC1 (stereo unspecified)
inactive: Potency [1] | Potency [2] | Potency [3] | Potency [4] | Potency [5] | Potency [6] | Potency [7] | outcome [18] | Potency [19] | Potency [8] | outcome [9] | Potency [10] | Potency [11] | Potency [12] | Potency [13] | Potency [14] | Potency [20] | Potency [16] | Potency [17]

CCC(C)(C)c1cc(O)c(C(C)(C)CC)cc1O
inactive: Potency [1] | Potency [5] | Potency [6] | Potency [7] | outcome [18] | Potency [8] | outcome [9] | Potency [10] | Potency [13] | Potency [14] | Potency [16] | Potency [17]
active: Potency [2] 48.6 µM | Potency [3] 61.1 µM | Potency [4] 61.1 µM
